The results in this text go back to PubChem BioAssay AID624168 (Sanford-Burnham Center for Chemical Genomics, 2012).

The campaign covered roughly 360,000 compounds. About 800 (0.22%) were called active. This is one part of a sample in which actives are shown more often than they occur.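 How the source made its calls: active means activation of at least 8% versus controls, or a plate z-score of at least 8; inactive means the rest.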

A short description of the assay: compounds raising alpha-dystroglycan glycosylation – uHTS, Pro5-aDG cells, AlphaScreen, primary screen (AID 624168).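 Further: Pro5 are CHO cells carrying HIG-tagged alpha-DG that lacks glycosylation.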 Conditions: alpha-DG glycosylation AlphaScreen (IIH6), at 10 µM, active compounds read high; 0% Pro5, 100% B10-LARGE cell signal unless noted.
With `CNCC(O)c1cc(F)c(OCc2ccccc2)c(OCc2ccccc2)c1F` (stereo not given), the activation is 7.7% (active). With `Cc1nc2ccccn2c1P(=S)(N1CCCCC1)N1CCCCC1` the figure was -0.2% [setting not given] (inactive); with `Cc1ccc(C2CN(C)CC2C(=O)c2ccc(F)cc2)cc1` (stereo not given), 0% [setting not given] (inactive). Regarding `COc1cc(C(=O)N2Cc3ccc(Br)cc3-n3nncc3C2)cc(OC)c1OC`, the activation is -0.2% (inactive).

`COC(=O)C1=C(c2ccc(F)cc2OCc2ccccc2)C[C@@H]2CC[C@H]1N2C(=O)NCc1ccc(Cl)cc1`: the activation is 0.6% (inactive).
